Assay results from PubChem BioAssay AID1578 (Sanford-Burnham Center for Chemical Genomics, 2009).
Where “and” joins values, the source holds several entries; their conditions need not be identical. Equal entries are not always repeated. Out of some 290,000 compounds screened, about 3,000 (1%) were called active. No stated cut-off is given here; in the data, active means inhibition mostly above about 36% (no sharp cut-off); inactive means mostly below about 34%. For the sample, actives were picked, then their nearest neighbours and some compounds at random.

Assay: inhibition of NOD1-driven NF-kB reporter – cell-based, luminescence, uHTS, primary screen (AID 1578);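 further: HEK-293T reporter cells stimulated with the NOD1 agonist gamma-tri-DAP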
Conditions: NOD1-driven NF-kB luciferase reporter cells, at 4 µM, hits give high values

| Structure (SMILES) | inhibition |
| --- | --- |
| Cc1coc2cc3oc(=O)c(CC(=O)N[C@@H](CC(C)C)C(=O)O)c(C)c3cc12 | -5.8% (inactive) |
| Cn1c(=O)c2nc(Cl)c(-c3ccccc3)nc2n(C)c1=O | -30.8% (inactive) |
| CCCc1[nH][nH]c(=O)c1C(c1ccc(Cl)cc1)C(C#N)C#N (configuration not stated) | 3.7% (inactive) |
| O=C(O)/C=C\C(=O)NNC(=O)c1cc(-c2ccccc2)n[nH]1 | -10% (inactive) |
| Cc1ccccc1C(=O)OCc1cnc(Cl)s1 | -8.8% (inactive) |
| Cc1cc(C)n(Cc2ccc(Cl)c(Cl)c2)c(=O)c1S(=O)(=O)c1ccccc1 | 5.3% (inactive) |
| Cc1cccc(C(=O)Nc2sc3c(c2C(=O)O)CCC3)c1 | -0.7% (inactive) |
| CCCOc1ccc(N2C(=O)CC(N(CCc3ccc(OC)c(OC)c3)C(=S)Nc3ccccc3)C2=O)cc1 (configuration not stated) | -8.1% (inactive) |
| CCOc1ccc(OCc2cccc(C(=O)N(CC)CC)c2)cc1 | -59.7% (inactive) |
| Cc1ccc(-c2cc(C(F)F)n3ncc(C(=O)N4CCCCC4c4cccnc4)c3n2)cc1 (configuration not stated) | 2.1% (inactive) |
| O=C(CCS(=O)(=O)c1ccccc1)Nc1ccccc1N1CCOCC1 | -9% (inactive) |
| O=C(Nc1ccc(F)cc1F)c1ccc2ncsc2c1 | -38% (inactive) |
| CN1CCN(c2ncnc3sc(-c4ccccc4)cc23)CC1 | 32% (inactive) |
| Cc1cnc(C(=O)Nc2ccc(C(=O)N(C)C3CCCCC3)cc2)cn1 | -6.2% (inactive) |
| O=C(O)Cc1ccc(O)c(O)c1 | -0.7% (inactive) |
| COC(=O)C1C2C=CC3(CN(CCc4ccccc4)C(=O)C13)O2 (configuration not stated) | -14.5% (inactive) |
| c1ccc(CNc2ncnc3ccccc23)cc1 | -16.1% (inactive) |
| Cc1cc(C(=O)N/N=C/c2ccc([N+](=O)[O-])o2)c(C)o1 | 1.4% (inactive) |
| O=C(Nc1ccccc1C(=O)NCc1ccccc1)c1ccco1 | -14.6% (inactive) |

| Structure (SMILES) | inhibition |
| --- | --- |
| Cc1ccc(N(CCC#N)C(=O)CSc2ccc3c(c2)OCCO3)cc1 | 3.9% (inactive) |
| O=C(NCCCCc1ccccc1)Nc1cccc(F)c1 | -18.4% (inactive) |
| O=S(=O)(Nc1nc2ccccc2nc1Nc1ccc2c(c1)OCO2)c1ccccc1 | 57.6% (inactive) |
| COc1ccc2cc(C#N)c(N3CCOCC3)nc2c1 | 2.7% (inactive) |
| Cc1ccc(C(=O)CSc2nnc(-c3ccccc3N)n2C)cc1 | 101% (active) |
| CC1CCN(CCCNC(=O)c2ccc3c(Cl)c4c(nc3c2)CCCC4)CC1 | 0.2% (inactive) |
| NC(=O)C1=C[C@@H](c2csc3ccccc23)C[C@@H](OCCCCO)O1 | -3.6% (inactive) |
| Cc1cc(C)c2[nH]c(O)c(N=NC(=S)NCC3CCCO3)c2c1 (configuration not stated) | -5.7% (inactive) |
| Cc1ccc(Nc2nc(N)nc(CN3CCCCCC3)n2)c(C)c1 | -23.1% (inactive) |
| COc1cccc(-n2c(Cn3nc(C(F)(F)F)cc3C)n[nH]c2=S)c1 | 2.3% (inactive) |
| C=CCC(c1ccccc1F)N(CCN1CCOCC1)C(=O)Nc1cccc(Cl)c1 (configuration not stated) | 7.7% (inactive) |
| C[n+]1c2n(c3ccccc31)N=C(c1ccccc1)CS2 | 5% (inactive) and 22.1% (inactive) |
| COc1ccccc1-c1nc(C#N)c(N2CCN(c3ccccc3)CC2)o1 | -2.9% (inactive) |
| COc1ccc(/C=C2\CCC(C3CCCC3)C2=O)cc1Cn1nc(C)cc1C (configuration not stated) | 26.4% (inactive) |
| CSc1cccc(NC(=O)C(=O)NCc2ccccc2)c1 | -4.7% (inactive) |
| O=S(=O)(c1ccc(Cl)cc1)N1CCC2(CC1)CO2 | -17.5% (inactive) |
| CCCNc1cc(=S)nc(N)[nH]1 | 5% (inactive) |
| O=C(CSc1cccc2cccnc12)N/N=C/c1cccc(O)c1 | -22% (inactive) |
| O=C(CCl)Nc1ccc(-c2ccccc2)cc1 | 78.6% (active) |

| Structure (SMILES) | inhibition |
| --- | --- |
| NC(=O)c1cc2ccc(O)cc2oc1=Nc1ccccc1 | 92.8% (active) |
| COc1ccc(C(=O)O/N=C(\N)c2ccccn2)cc1 | 84.1% (active) |
| O=C(O)c1ccc(S(=O)(=O)NCC2CCCCC2)cc1 | -9.7% (inactive) |
| O=[N+]([O-])c1ccc(Nc2ccccc2)c2nonc12 | -7.4% (inactive) |
| CN(Cc1ccccc1)C(=O)c1ccccc1NC(=O)c1ccccc1 | -20.6% (inactive) |
| O=C(O)c1ccc(/C=C2\CCCc3c2nc2ccccc2c3C(=O)O)cc1 | -24% (inactive) |
| CN(C(=O)n1cnc2ccccc21)c1ccccc1 | -29.2% (inactive) |
| Fc1ccc(COc2ccc(-c3nnco3)cc2)cc1 | -10.4% (inactive) |
| O=C(NCCCN1CCCC1=O)[C@H](CSCc1ccccc1)N1Cc2ccccc2C1=O | 1.9% (inactive) |
| COc1cccc(CNC(=O)N2CCN(S(=O)(=O)c3ccc(Cl)cc3)CC2)c1 | 12.4% (inactive) |
| O=C(NCCSc1ccc(Br)cc1)c1ccc2nc[nH]c2c1 | -38.2% (inactive) |
| Cn1c(Sc2ccccc2Cl)c(C=O)c2ccccc21 | 41.9% (inactive) |
| Cc1noc(C)c1COC(=O)[C@@H](NC(=O)c1ccccc1Cl)C(C)C | -17.3% (inactive) |
| CC(C)C1Cc2c(sc3[nH]c(=S)n(Cc4ccccc4)c(=O)c23)CO1 (configuration not stated) | 92.4% (active) |
| CC(O)[C@H]1CNC(=O)C(=O)N1CCCCC1CCCCC1 (some centres not stated) | -9.4% (inactive) |
| COc1ccc2c(c1)c1nc3n(c(=O)c1n2CC(=O)Nc1cc(C)[nH]n1)CCS3 | 63.4% (active) |
| O=[N+]([O-])c1cnc(Sc2ccncn2)s1 | 66% (active) |
| COc1cc2cc(Br)cc(Br)c2nc1C | 37.7% (inactive) |
| CCOC(=O)CCNC(=O)N1CCCC(Cc2ccccc2)(C(=O)OCC)C1 (configuration not stated) | -26.2% (inactive) |
